Rows were chosen to be rich in hits. Some 5.7% of all compounds tested hit in one or more screens of this group.
TGFb inhibitor = inhibitors of TGF-b signaling; HepG2 CAGA-GFP TGF-b/SMAD3 reporter, GFP fluorescence, 18 h; TGF-beta stimulated, 500 pg/mL final; 1.2% of 410,000 active; Potency, µM (doses to about 46.1 µM), hits mostly inhibitors; AID 588855; note: nearly all actives have a fitted effect of over 65% in size
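Inhibition of TGF-beta-driven CAGA-GFP reporter expression in HEPG2 cells is measured by cellular GFP fluorescence after 18 h stimulation with 500 pg/mL recombinant TGF-beta in 1% FBS medium at 37 degrees C.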
ATXN viability = cell viability loss in ATXN counter-screen; 0.49% of 400,000 active; AID 651635; S2 cells (HEK-293 line with an ATXN2-luciferase reporter) viability, CellTiter-Fluor protease fluorescence, 24 h; Potency, µM (highest dose often 56.7 µM), hits mostly cytotoxic; note: nearly all actives have a fitted effect of over 40% in size
IL1B secr inh = inhibitors of inflammasome signaling (IL-1 beta secretion); 4.7% of 360,000 active; activity change, % at 57.5 µM; THP-1 LPS/ATP IL-1B secretion, AlphaLISA, 16 h; active compounds read low; AID 743279; in the data active = activity change below about -50%; inconclusive = mostly about -30% to -49%
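THP-1 cells pretreated 1 hr with compounds (up to 57.5 uM final), then stimulated with LPS (250 ng/mL final) plus ATP (1.25 mM final); secreted IL-1B measured by AlphaLISA after 16 hr, decreased signal indicating inhibition.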
ATXN2 expr inh = inhibitors of ATXN2 expression | 0.72% of 360,000 active | Potency, µM (titrated, usually from 57 µM), most hits filed as inhibitors | HEK-293 ATXN2-luciferase reporter, luminescence, 24 h | AID 1745845; note: nearly all actives have a fitted effect of over 55% in size
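qHTS (up to 57 uM final) was run with 24 h compound exposure of reporter cells at 37 °C. Each well was multiplexed: SteadyGlo luminescence measured ATXN2-luciferase expression after a fluorogenic Gly-Phe-AFC viability readout (25 uM final).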
HepG2 tox = kills HepG2 cells in TGF-b inhibitor counter-screen; Potency, µM (top dose mostly 46.1 µM), actives largely listed as cytotoxic; HepG2 CAGA-GFP viability, ATP luminescence, 18 h; 0.76% of 410,000 active; AID 588856
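CellTiter-Glo luminescence gave cytotoxicity after 18 hours at 37 degrees C. The cells were HepG2 CAGA-GFP in 1% FBS DMEM, stimulated with 500 pg/mL TGF-beta after compound addition. %Activity was normalised to no-cell wells (complete cell-killing) and DMSO (no toxicity), and curves were fitted and classified.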
Each line names hits and unclear results; the compound was inactive in the other large screens; ! = not active in a repeat. Unless noted, calls come from the whole dose curve; as a rule, active = well fitted curve in the direction sought with a large enough effect; inconclusive = small, poorly fitted or top-dose-only effect, or another doubt; inactive = no such curve, though single readings can be large; an effect the other way counts as inactive or inconclusive.

COc1cc(Cl)c(NC(=O)CN(C)S(=O)(=O)c2ccc3c(c2)CCCC(=O)N3)c(OC)c1	ATXN viability inconclusive (no result: IL1B secr inh)
Cc1ccccc1NC(=O)CSc1nnc(C)c2ccccc12	IL1B secr inh -69
Cc1ccc(CNC(=O)C2CCN(C(=O)c3cnn(-c4ccccc4)c3-n3cccc3)CC2)cc1	none (no result: TGFb inhibitor, ATXN viability, IL1B secr inh, ATXN2 expr inh)
O=C(Cn1cnc2cc([N+](=O)[O-])ccc2c1=O)N1CCN(S(=O)(=O)c2ccccc2)CC1	none
O[C@@H]1C[C@H](c2ccc(Cl)cc2)N(CC2CCCCC2)C[C@H]1n1cc(C2CC2)nn1	none
CN(CC(=O)Nc1ccc(S(=O)(=O)N2CCCC2)cc1)Cc1c(F)cccc1Cl	IL1B secr inh -59.6, ATXN2 expr inh inconclusive
CCC1CCCCN1S(=O)(=O)c1ccc(C(=O)N(CCCN(C)C)c2nc3cc4c(cc3s2)OCO4)cc1 (centres undefined)	TGFb inhibitor inconclusive, ATXN viability inconclusive, IL1B secr inh -80, ATXN2 expr inh inconclusive
COc1ccc(/C=N/NC(=O)c2ccc(O)cc2)cc1CN1CCCc2ccccc21	TGFb inhibitor 12.6µM
N#C/C(C(N)=O)=c1/ccc2c(c1)N1C3=C(CCCC3)CC3CCCCC31N=2 (centres undefined)	TGFb inhibitor inconclusive, ATXN viability inconclusive, IL1B secr inh -102
O=c1c2c(nc3c(-c4ccc(Cl)cc4)c[nH]n13)CCC2	TGFb inhibitor inconclusive, ATXN viability inconclusive, ATXN2 expr inh 12.6µM
COc1ccccc1/C=C/C(=O)c1ccc(NC(C)=O)cc1	TGFb inhibitor inconclusive, ATXN viability inconclusive, IL1B secr inh -107, ATXN2 expr inh inconclusive
CCc1cc2cccc(C)c2nc1SCC(=O)NC1CCCC1	none
Cc1cccc(NC(=O)c2cc(-c3cc(C)cc(C)c3O)n[nH]2)c1	TGFb inhibitor inconclusive, IL1B secr inh -54.5
O=C1/C(=C\c2cccc([N+](=O)[O-])c2O)SC(=S)N1Cc1ccccc1	TGFb inhibitor 10µM, ATXN viability inconclusive, ATXN2 expr inh inconclusive
Cc1cc(C)n(C(C)CC(=O)Nc2ccc(C)c(F)c2)n1 (centres undefined)	none (no result: IL1B secr inh)
Cc1cc(C(=O)NCC2CCC3(CCN(Cc4cccc(F)c4F)CC3)O2)n(C)n1 (centres undefined)	none (no result: TGFb inhibitor, IL1B secr inh, ATXN2 expr inh, HepG2 tox)
Cc1ccc(C)c(NC(=S)NC(C)C(c2ccccc2)N2CCN(C)CC2)c1 (centres undefined)	IL1B secr inh -62
CCSC1(SCC)N=C(N)C2(C#N)C(c3ccc(OC)c(OC)c3OC)C12C#N (centres undefined)	TGFb inhibitor inconclusive, ATXN viability inconclusive, IL1B secr inh -115, ATXN2 expr inh inconclusive
C=C1C=C(C(F)F)n2ncc(C(=O)N3CCN(c4ccccc4)CC3)c2N1	none (no result: ATXN viability, IL1B secr inh, ATXN2 expr inh)
COc1cc(NC(=O)c2cccc([N+](=O)[O-])c2)ccc1NC(=O)c1ccco1	IL1B secr inh inconclusive
CC(Oc1ccccc1)C(=O)Nc1ccccc1C(=O)OCc1cc(=O)n2nc(C(C)C)sc2n1 (centres undefined)	none (no result: ATXN viability, IL1B secr inh, ATXN2 expr inh)
Cc1cc(C)c(O)c(-c2cc(C(=O)Nc3cccnc3)[nH]n2)c1	ATXN viability inconclusive (no result: IL1B secr inh)
CCN1CCN(C(c2cccs2)C(C)NC(=S)Nc2cc(C)ccc2C)CC1 (centres undefined)	none
Cc1onc(-c2ccccc2)c1C(=O)O/N=C(\N)c1ccc([N+](=O)[O-])o1	TGFb inhibitor 13µM, ATXN viability inconclusive, HepG2 tox 13µM (no result: ATXN2 expr inh)
C=C(C)C(=O)Nc1nnc(-c2ccccc2C)s1	IL1B secr inh -63.1
COC(=O)c1c(NC(=O)C2=COCCO2)sc(C)c1C	IL1B secr inh -60
Cc1nc(N2CCCC2)ncc1C(=O)N1CCN(c2ccccc2F)CC1	none (no result: IL1B secr inh)
CN(CC(=O)O)c1ccc(C=O)cc1	none (no result: ATXN viability, IL1B secr inh, ATXN2 expr inh)
Cc1ccc(NC(=O)CSc2nc3c(c(=O)[nH]2)CCC3)cc1Cl	none (no result: IL1B secr inh)
COc1ccc2[nH]c3c(c2c1)CCN1C(=O)C(CC(=O)NCC24CC5CC(CC(C5)C2)C4)C[C@H](C(=O)N(C(C)C)C(C)C)[C@@]31C (some centres undefined)	TGFb inhibitor 11µM, IL1B secr inh -72
COc1ccccc1CN1CCOc2ccc(CN3CCC(Oc4cccnc4)CC3)cc2C1	none (no result: TGFb inhibitor, IL1B secr inh, ATXN2 expr inh, HepG2 tox)
COc1cc(CNCc2c[nH]c3ccccc23)cc(OC)c1	ATXN viability inconclusive, IL1B secr inh -83.8
CC1CN(CCCCOc2ccc(Cl)c3ccccc23)CC(C)O1 (centres undefined)	TGFb inhibitor 15.8µM, IL1B secr inh inconclusive
CC[n+]1cccc(Br)c1	none (no result: ATXN viability, IL1B secr inh, ATXN2 expr inh)
COc1ccccc1/C=C1\SC(=S)N(CCC(=O)NCCCN2CCOCC2)C1=O	ATXN viability inconclusive
CC(C)[C@@H]1CN=C(N)N1C[C@@H]1CCCN1C[C@H](C)N1C[C@@H](Cc2ccccc2)N(CCc2ccc(Cl)c(Cl)c2)C1=N	IL1B secr inh -75
CC(NC(=O)c1ccc([N+](=O)[O-])o1)C12CC3CC(CC(C3)C1)C2 (centres undefined)	TGFb inhibitor 11µM, IL1B secr inh -136
O=C(c1cc(-c2cccs2)nc2ccccc12)N1CCN(c2ccccc2O)CC1	TGFb inhibitor inconclusive, ATXN viability inconclusive, IL1B secr inh -67
COc1ccc(OC)c(NC(=O)CCCc2nnc3n(C(C)C)c(=O)c4sccc4n23)c1	none (no result: ATXN viability, IL1B secr inh, ATXN2 expr inh)
O=C(O)c1cc(-c2ccc(C(F)(F)F)cc2)nc2n[nH]c(-c3ccccc3)c12	none (no result: IL1B secr inh)
Cn1nc(-c2ccccc2)c(N2CCCCC2)cc1=O	none
CC(=O)N(CCC(Cc1ccccc1)c1ccc2c(c1)OCO2)Cc1ccc(Cl)cc1 (centres undefined)	TGFb inhibitor inconclusive, ATXN viability inconclusive, IL1B secr inh inconclusive, ATXN2 expr inh inconclusive, HepG2 tox 10µM
COc1ccc(-n2cc(C(=O)NC(C)c3ccccc3)c3ccccc3c2=O)cc1 (centres undefined)	TGFb inhibitor inconclusive (no result: ATXN viability, IL1B secr inh, ATXN2 expr inh)
CCOc1ccc(-c2[nH]ncc2Oc2ccccc2OC)c(O)c1	TGFb inhibitor inconclusive
CCOc1cc(-c2noc(N)c2C(=O)OC)cc(OCC)c1OCC	ATXN viability inconclusive, IL1B secr inh -105.7
COc1ccccc1CN(C)CC(=O)c1c(C)[nH]c2ccccc12	none (no result: ATXN viability, IL1B secr inh, ATXN2 expr inh)
COc1ccc(Cl)cc1S(=O)(=O)N1CCN=C1C	none
CC1CC(C)CN(S(=O)(=O)c2ccc(NC(=O)CN3CCCCCC3)cc2)C1 (centres undefined)	TGFb inhibitor inconclusive, IL1B secr inh -53
O[C@H]1C[C@H](c2ccc(Cl)cc2)N(CC2CCCCC2)C[C@@H]1n1cc(C2CC2)nn1	TGFb inhibitor inconclusive, ATXN viability 35µM, IL1B secr inh inconclusive, ATXN2 expr inh inconclusive, HepG2 tox 16µM
CC1(C(=O)Nc2ccc(Cl)c(C(F)(F)F)c2)Cc2c(-c3cccc(C(N)=O)c3)ccnc2O1 (centres undefined)	TGFb inhibitor inconclusive, ATXN viability inconclusive, ATXN2 expr inh inconclusive
O=c1c2ccccc2sc2c(CO)ccc(NCCN3CCCCC3)c12	TGFb inhibitor inconclusive, ATXN viability inconclusive, IL1B secr inh -101.3, ATXN2 expr inh 18.9µM
